Screens deposited in PubChem BioAssay by National Center for Advancing Translational Sciences (NCATS).
An excerpt weighted towards active compounds, which were near 21% of everything screened.
Shiga inhibitor = A qHTS for Small Molecule Inhibitors of Shiga Toxin; Vero cells, Shiga toxin protein synthesis inhibition reporter; inhibition, % at 38.7 µM; hit rate 9.2% among 290,000; AID 2315, 2010; in the data active means inhibition mostly above about 28%, no sharp cut-off; inactive means mostly below about 43%; further: 0% is about no effect
NS1 function inh = qHTS Assay for Inhibitors of Influenza NS1 Protein Function | hit rate 0.4% among 270,000 | AID 2326, 2010 | Potency, µM (highest dose often 46.1 µM), for the others: at the top dose activity, positive = more growth; calls by dose curve; further: potency means the concentration at half of the fitted maximal effect; actives are rising curves; nearly all actives have a fitted effect of over 50% in size
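Growth recovery, yeast-based: influenza A NS1 expressed in S. cerevisiae causes slow growth, and suppressors are detected by OD600. The parent strain without NS1 is used as positive control.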
Cycloheximide cs = Cycloheximide Counterscreen for Small Molecule Inhibitors of Shiga Toxin; cell reporter, cycloheximide protein synthesis inhibition counterscreen; max response, %; hit rate 12% among 300,000; in the data active means max response mostly above about 13%, no sharp cut-off; inactive means mostly below about 14%; further: read at 38.3 µM for the half of the compounds with a filed dose; 0% is about no effect
Pf growth 96h = Primary qHTS for delayed death inhibitors of the malarial parasite plastid, 96 hour incubation | hit rate 6.9% among 320,000 | Potency, µM (highest dose often 28.7 µM), for the others: at the highest dose activity change, negative = inhibition, hits mostly inhibitors | P. falciparum luciferase reporter growth, 96 h; further: potency means the concentration at half of the fitted maximal effect; on the % scale 0 is the no-effect control and ±100 the full control effect
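Delayed-death screen, second-generation endpoint: infected erythrocytes, 2% hematocrit, 0.05% parasitemia final; 96 hours at 37 C, 5% CO2; luciferase detection reagent; luminescence decrease equals reduced growth.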
Pf growth 48h = Primary qHTS for delayed death inhibitors of the malarial parasite plastid, 48 hour incubation | Potency, µM (titrated, usually from 28.7 µM), inactives show at the highest dose activity change, negative = inhibition, actives largely listed as inhibitors | AID 504832, 2011 | P. falciparum luciferase growth in erythrocytes, 48 h | hit rate 5.9% among 310,000; further: potency means the concentration at half of the fitted maximal effect; on the % scale 0 is the no-effect control and ±100 the full control effect
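Luciferase-expressing P. falciparum in infected erythrocytes (2% hematocrit, 0.1% parasitemia final) in RPMI 1640/0.5% Albumax were exposed to compound for 48 hours at 37 C, 5% CO2; growth read as luminescence.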
Numbers without * were called inactive; ? = inconclusive; / = no result given; [ ] = another dose, or the depositor's remark. Unless noted, the call rests on the fitted dose curve; in most records, active means well fitted inhibition curve with a large enough effect; inconclusive means small, poorly fitted or top-dose-only effect, or another doubt; inactive means no such curve, though single readings can be large or run the other way.

SMILES	Shiga inhibitor	NS1 function inh	Cycloheximide cs	Pf growth 96h	Pf growth 48h
COc1ccc(CN2CCC(Oc3ccc(C(=O)N4CCCCC4)cc3)CC2)cc1C	9	-9%	7	-10%	?
Cc1ccc(Sc2c(O)c3ccccc3n(C)c2=O)cc1	-6	-28%	-3	-33%	-7%
O=C(CCSc1nnc(-c2ccccc2)o1)N1CCOCC1	34	-10%	14	37%	26%
CCn1c(SCc2ccc([N+](=O)[O-])cc2)nnc1C(C)NC(=O)c1ccc(C)cc1 (stereo not given)	-12	2%	-7	10µM*	-9%
Cc1ccc(/C=C/C(=O)Nc2ccc([N+](=O)[O-])cc2)o1	75*	-10%	36*	-3%	-5%
Cc1cccc2nc(CSc3nnc(N)s3)cn12	65*	/	22*	34%	73%
O=C(CCCN1C(=O)/C(=C/c2cccs2)SC1=S)NNC(=O)c1ccccc1O	-10	8%	-1	3.3µM*	9%
CC1CC(NC(=O)Cc2ccc(Br)cc2)CC(C)(C)C1 (stereo not given)	-5	-1%	-1	?	12µM*
N#Cc1ccc(OCC(=O)N/N=C/C2CC=CCC2)cc1 (stereo not given)	-9	/	8	-19%	100%
Cc1ccc2nc(N)[nH]c(=O)c2c1Sc1ccncc1	/	/	/	2.1µM*	4.8µM*
COCCCNC(=O)/C=C/c1cccc(Cl)c1	30	-1%	21*	98%	39%
CC(C)(C)NC(=O)CCN(/N=C/c1ccc([N+](=O)[O-])o1)C1=NS(=O)(=O)c2ccccc21	-2	-3%	-2	?	-18%
CC(C)(C)C(=O)CSc1nc2ncc(Br)cc2[nH]1	4	-22%	36*	-5%	?
Cc1coc2cc3oc(=O)c(CCC(=O)N[C@@H](CCCNC(N)=O)C(=O)O)c(C)c3cc12	-2	1%	-3	40%	28%
COc1ccccc1NC(=O)C(=O)N1N=C(C(C)C)CC1(O)C(F)(F)F (stereo not given)	-4	13%	-2	41%	34%
COC(=O)c1ccc(C(=O)N(Cc2ccccc2)c2ccccc2)cc1	-7	-78%	-2	-22%	?
O=C(Cc1ccccc1Cl)Nc1nc2ccccc2[nH]1	31*	1%	31*	?	80%
Clc1ccc(-c2csc(N3CCN(c4ccccc4)CC3)n2)cc1	7	3%	-4	-2%	-11%
COc1ccc(S(=O)(=O)Nc2ccc(F)cc2F)cc1C(=O)N1CCOCC1	18	-1%	-1	?	7%
COc1ccc(NS(=O)(=O)c2cc(NC(=O)c3cnc(C)cn3)ccc2N2CCCCC2)cc1	-9	-1%	-3	?	12µM*
COc1ccc(C2C(C#N)=C(N)Oc3cc(C)[nH]c(=O)c32)cc1OC (stereo not given)	21	1%	-2	17%	1%
O=C(c1ccc([N+](=O)[O-])o1)N1CCc2ccccc21	38*	-68%	14*	?	?
Cc1ccc(NCC(=O)c2ccc([N+](=O)[O-])cc2)cc1	85*	/	43*	?	?
Cc1ccccc1OCC(=O)NNC(=O)c1ccc(-c2ccccc2)cc1	-2	-7%	-3	20%	9%
CSc1ccc(NC(=O)NCc2cccnc2)cc1	39*	4%	28*	33%	27%
SMILES	Shiga inhibitor	NS1 function inh	Cycloheximide cs	Pf growth 96h	Pf growth 48h
O=C(O)c1cnn(-c2nc(-c3ccc(Br)cc3)cs2)c1C(F)(F)F	53*	-73%	45*	60%	-1%
Cc1ccc(C)c(NC(=O)CC2Oc3ccccc3NC2=O)c1 (stereo not given)	-3	1%	-1	-6%	3%
Cc1ccccc1[C@@]1(C)ON(c2ccccc2C(F)(F)F)C1=O	/	/	/	1µM*	1.7µM*
O=C(O)c1ccc(NC2=C/C(=N/S(=O)(=O)c3ccccc3)c3ccccc3C2=O)cc1	-11	/	-6	-22%	?
CCOC(=O)Cn1ccc(-c2ccccc2)c(C#N)c1=O	9	-1%	1	22%	-4%
FC(F)Oc1ccc(-c2csc(=Nc3cccnc3)n2CC2CCCO2)cc1 (stereo not given)	3	11%	2	13µM*	?
Cc1cc(NCCN2CCOCC2)c2ccc3ccccc3c2n1	84*	-1%	23*	2%	?
COc1ccc(C2=NN(C3=NN=C(N)Cc4ncnn43)C(O)(C(F)(F)F)C2)cc1 (stereo not given)	-5	-4%	2	-26%	36%
CCCCc1cc(=O)oc2cc(OCC(=O)NCC3CCC(C(=O)O)CC3)ccc12 (stereo not given)	-1	27%	-1	?	-3%
CC(C)c1ccc(-c2nnn(CCC#N)n2)cc1	72*	-2%	27*	32%	56%
COc1ccc(N2CCN(C(=O)CCCSc3nc4ccccc4[nH]3)CC2)cc1	-19	-5%	-1	9.3µM*	/
CCN(CC(=O)NCc1ccc(Cl)cc1)C(=O)CCC(=O)c1ccc(C)cc1	/	/	/	9%	?
C=CCc1cccc2cc(C(=O)Nc3ccccc3C(=O)O)c(=O)oc12	-15	6%	0	38%[5.75 µM]	7%
O=C(Cc1cccc(NC(=O)C2CCN(C(=O)C3CCCC3)CC2)c1)Nc1cccc(C(=O)N2CCCC2)c1	/	/	/	?	15µM*
CCC(C)NC(=O)COc1ccc(Br)c(C)c1 (stereo not given)	40	-7%	9	?	/
Cc1sc2nc(SCC(=O)N3CC(C)OC(C)C3)n(C)c(=O)c2c1C (stereo not given)	14	1%	-2	?	-19%
CCOc1ccc(C2N(c3ccc(F)cc3)C(=O)C3CCCN32)cc1OC (stereo not given)	-17	-6%	-8	?	/
CCN(CC)C(=O)Cn1cc(S(=O)(=O)CC(=O)Nc2cc(OC)ccc2OC)c2ccccc21	-3	-3%	-1	?	?
CCCCn1c(-c2ccc(Cl)c(Cl)c2)nc2cc3[nH]c(=O)c(C(C)C)nc3cc21	2	?	-1	4.7µM*	?
CC(=O)c1cccc(NS(=O)(=O)c2ccc3c(c2)N(C(C)=O)CCO3)c1	-7	5%	-3	?	25%
O=C(N/N=C/c1ccccn1)c1cc(-c2ccc(Cl)s2)[nH]n1	4	-1%	1	?	-110%
CCn1c(SCC(=O)Nc2nc(C)cs2)nnc1-c1ccoc1C	-15	5%	4	3%	/
CC(NC(=O)/C(C#N)=C1\N=C(NC(=O)c2ccco2)c2ccccc21)c1ccccc1 (stereo not given)	7	0%	1	60%	3%
